Only some compounds are listed: those with a hit (about 10% of all), similar ones and a draw of the others.
CCT modulator – cytosolic chaperonin activity modulation. purified chaperonin ATPase assay, HTRF ADP detection, 30 min. activity change, % (no concentration beside the values), hits read low. 360,000 compounds, 0.3% hits. AID 651819; in the data active means activity change below about -30%
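TRiC at 40 or 20 nM final (batch-dependent) in 30 mM Tris pH 7.4, 100 mM KCl, 5 mM MgCl2, 1 mM DTT, with compound at single 76 uM and 10 uM ATP, 30 min at 37 deg C. ADP detected by HTRF Transcreener, 665/615 ratio.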
PLK1 PBD inh – inhibitors of human PLK1 polo-box domain binding. P53350. Plk1 PBD binding of FITC phosphopeptide, fluorescence polarization. Potency, µM, without a hit: max response, negative = inhibition, hits mostly inhibitors. 360,000 compounds, 2.8% hits; further: potency means the concentration at half of the fitted maximal effect; series mostly up to about 57 µM; nearly all actives have a fitted effect of over 65% in size
VDR inh – blocks the human vitamin D receptor | VDR-SRC2-3 peptide fluorescence polarization, 2 h | Potency, µM, for the others: max response, negative = inhibition, actives largely listed as inhibitors | 400,000 compounds, 0.93% hits | AID 504847; further: potency means the concentration at half of the fitted maximal effect
Target sequence (P11473 whole entry, looked up): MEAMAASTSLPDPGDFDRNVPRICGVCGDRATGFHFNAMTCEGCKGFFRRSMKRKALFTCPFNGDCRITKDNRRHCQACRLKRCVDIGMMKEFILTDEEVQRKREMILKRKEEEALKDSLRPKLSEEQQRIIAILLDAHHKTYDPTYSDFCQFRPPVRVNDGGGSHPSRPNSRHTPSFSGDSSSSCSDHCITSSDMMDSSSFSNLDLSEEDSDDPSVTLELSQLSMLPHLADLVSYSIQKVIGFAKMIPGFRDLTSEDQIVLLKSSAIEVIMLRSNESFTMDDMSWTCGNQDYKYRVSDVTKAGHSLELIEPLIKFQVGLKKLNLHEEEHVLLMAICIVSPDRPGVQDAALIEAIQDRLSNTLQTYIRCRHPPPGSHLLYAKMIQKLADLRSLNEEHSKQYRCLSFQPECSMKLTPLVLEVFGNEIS
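FP read-out; VDR + SRC2-3 coactivator peptide; 23 nl compound by pintool; 2 h RT incubation; reagents held at 4 deg C, protected from light.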
MmCpn inh – inhibitors of Methanococcus maripaludis chaperonin TRiC (MmCpn); 330,000 compounds, 0.031% hits; Potency, µM (titrated, usually from 76.9 µM), without a hit: top-dose activity, negative = inhibition, actives largely listed as inhibitors; purified Mm-Cpn ATPase, ADP Transcreener TR-FRET; further: potency means the concentration at half of the fitted maximal effect; nearly all actives have a fitted effect of over 80% in size
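Compound-treated chaperonin, 25 nM final, turns over 10 uM ATP at 37°C for 30 min following a 10 min preincubation; ADP generated competes with ADP-d2 for Eu-cryptate antibody, lowering FRET.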
G9a inh – inhibitors of human histone lysine methyltransferase G9a; Q96KQ7; G9a H3K9 monomethylation, AlphaScreen, 2 h; Potency, µM (titrated, usually from 102 µM), for the others: at the highest dose activity, negative = inhibition, usual class: inhibitors; 350,000 compounds, 8.8% hits; further: potency means the concentration at half of the fitted maximal effect; nearly all actives have a fitted effect of over 75% in size
Target sequence (Q96KQ7 913-1193 limits assumed): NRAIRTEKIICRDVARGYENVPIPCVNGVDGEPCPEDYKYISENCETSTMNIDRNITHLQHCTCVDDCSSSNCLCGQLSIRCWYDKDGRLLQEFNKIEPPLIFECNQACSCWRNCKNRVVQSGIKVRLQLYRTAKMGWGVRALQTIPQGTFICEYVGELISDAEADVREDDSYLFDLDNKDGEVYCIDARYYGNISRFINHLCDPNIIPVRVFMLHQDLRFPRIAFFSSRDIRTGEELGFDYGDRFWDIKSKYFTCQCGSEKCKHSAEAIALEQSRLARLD
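Readings reflect AlphaScreen signal from monomethyl-H3K9 antibody detection. HMT at 20 nM; substrate b-H3K9 500 nM; cofactor SAM 20 uM; 2 h RT reaction; compounds tested as titrations in qHTS with 15 min preincubation.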
Sfp PPTase inh – blocks B. subtilis Sfp PPTase activity; Potency, µM, for inactives: largest response in the series, negative = inhibition, hits mostly inhibitors; AID 1490; 310,000 compounds, 3.5% hits; Biochemical Sfp PPTase activity, qHTS;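 further: the enzyme is Sfp with the accession as filed and its product quenches rhodamine fluorescence; potency means the concentration at half of the fitted maximal effect; 0% = enzyme reaction without inhibitor and -100% = no enzyme wells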
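Reaction rates are the 30-min fluorescence difference (ex 525, em 598 nm) in wells containing 15 nM Sfp, 5 uM rhodamine-CoA and 12.5 uM BHQ-2-YbbR at pH 7.6 with 10 mM MgCl2.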
* hit, by the source's call; [ ] = dose if it differs, or a comment. Unless noted, the call rests on the fitted dose curve; in most records, active means well fitted curve in the direction sought with a large enough effect; inconclusive means small, poorly fitted or top-dose-only effect, or another doubt; inactive means no such curve, though single readings can be large; an effect the other way counts as inactive or inconclusive. Unless noted, on the % scale 0 is the no-effect control and ±100 the full control effect.

What do the screens show for `CCn1c(=S)sc2c(=O)n(-c3ccccc3)c(=S)[nH]c21`?
CCT modulator: -4.1; PLK1 PBD inh: -15.0%; VDR inh: -8.6%; MmCpn inh: -1.8%; G9a inh: 10µM*; Sfp PPTase inh: -26.4%

How did CCOC(=O)c1cc2c(ccn2C)n1CC(=O)N1CCN(c2ccccc2)CC1 do in these assays?
CCT modulator: -0.2; PLK1 PBD inh: 2.8%; VDR inh: 3.5%; MmCpn inh: -3.0%; G9a inh: inconclusive; Sfp PPTase inh: 0.2%

How did CCN(CC)S(=O)(=O)c1ccc2c(c1)N(CC(=O)Nc1c(C)cccc1C)C(=O)CO2 do in these assays?
VDR inh: -20.0%; G9a inh: -19.7%[59 µM]

Results for CCc1ccc(Nc2n[n+](-c3ccccc3)c(-c3c(Cl)cccc3Cl)s2)cc1 ?
CCT modulator: -1.7; PLK1 PBD inh: -19.4%; VDR inh: inconclusive; MmCpn inh: -2.7%; G9a inh: 14.1µM*; Sfp PPTase inh: 70.8µM*

What do the screens show for `COc1ccc([N+](=O)[O-])cc1NC(=O)CSCc1ccccc1`?
CCT modulator: -2.3; PLK1 PBD inh: -24.4%; VDR inh: 1.1%; MmCpn inh: 2.0%; G9a inh: -21.2%; Sfp PPTase inh: -10.6%

What do the screens show for `CC(C)c1ccc(C(=O)CC2(O)C(=O)N(CCc3ccccc3)c3ccc(Cl)cc32)cc1` (configuration not stated)?
VDR inh: -14.2%; G9a inh: inconclusive

Results for NNc1ccccc1C(F)(F)F ?
CCT modulator: 3.3; PLK1 PBD inh: -12.0%; VDR inh: -7.5%; MmCpn inh: 1.4%; G9a inh: 2.82µM*; Sfp PPTase inh: 6.9%

Results for CC(=O)OC1C2CCC1C([N+]1(C)CCCCC1)CC2 (configuration not stated) ?
CCT modulator: -1.2; PLK1 PBD inh: -21.4%; VDR inh: -7.8%; MmCpn inh: 0.4%; G9a inh: 31.6µM*; Sfp PPTase inh: 8.2%

Results for O=C(CCSCc1cccc(Cl)c1)NCc1ccccc1Cl ?
VDR inh: 10.8%; G9a inh: 10.4%[59 µM]

What do the screens show for `CCOc1ccc(C(=O)Nc2ccc(-c3cc4ccccc4oc3=O)cc2)cc1Br`?
VDR inh: 2.9%; G9a inh: 12.5%[59 µM]

How did Cc1[nH]n(-c2ccccc2)c(=O)c1N=Nc1ccc(C(N)=O)cc1 do in these assays?
CCT modulator: 1.0; PLK1 PBD inh: -6.5%; VDR inh: -11.8%; MmCpn inh: -0.3%; Sfp PPTase inh: 4.9%

Results for O=C(NC(CO)(CO)CO)c1coc(=O)c(Br)c1 ?
CCT modulator: -0.6; PLK1 PBD inh: -3.2%; VDR inh: 0.9%; MmCpn inh: 0.6%; G9a inh: 26.6%[2.33 µM]; Sfp PPTase inh: -9.0%

What do the screens show for `Cc1ccc(NC(=O)CCNC(=O)N2CC(=O)Nc3ccccc32)cc1Cl`?
CCT modulator: 0.4; PLK1 PBD inh: 2.0%

How did O=[N+]([O-])c1ccccc1/C=N/n1c(C(F)(F)F)n[nH]c1=S do in these assays?
CCT modulator: -2.6; PLK1 PBD inh: 26.7µM*; VDR inh: 10.5%; MmCpn inh: -0.2%; G9a inh: 1.41µM*; Sfp PPTase inh: 22.4µM*

Results for Cc1cccc(NC(=O)C2CC(=O)n3cnnc3S2)c1 (configuration not stated) ?
CCT modulator: -0.7; PLK1 PBD inh: inconclusive; VDR inh: 1.1%; MmCpn inh: 1.8%; G9a inh: inconclusive; Sfp PPTase inh: 28.2µM*

Results for CCCCN1C(=O)C2(NNc3ccccc3O2)c2ccccc21 (configuration not stated) ?
CCT modulator: 0.0; PLK1 PBD inh: 15.6%; VDR inh: -2.4%; MmCpn inh: -2.4%; G9a inh: inconclusive; Sfp PPTase inh: inconclusive

How did Cc1nc(-c2ccccc2)sc1C(=O)O do in these assays?
CCT modulator: -0.8; PLK1 PBD inh: -2.5%; VDR inh: 3.4%; MmCpn inh: -13.7%; G9a inh: inconclusive; Sfp PPTase inh: 11.5%

Results for CC(/C=N/n1c(-c2cccnc2)n[nH]c1=S)=C\c1ccccc1 ?
CCT modulator: -3.4; PLK1 PBD inh: -17.9%; VDR inh: -21.8%; MmCpn inh: 1.3%; G9a inh: 0.891µM*; Sfp PPTase inh: inconclusive

How did Cc1ccc(NC(=O)CN(C)CC(=O)Nc2ccc(F)c(Cl)c2)cc1 do in these assays?
CCT modulator: -1.1; PLK1 PBD inh: -0.2%; VDR inh: -10.3%; MmCpn inh: 0.2%; G9a inh: 31.6µM*; Sfp PPTase inh: -22.3%

Results for CCOc1ccc(NC(c2ccccn2)c2oc(CO)cc(=O)c2O)cc1 (configuration not stated) ?
CCT modulator: 0.9; PLK1 PBD inh: inconclusive; VDR inh: inconclusive; MmCpn inh: -0.1%; G9a inh: 1.41µM*; Sfp PPTase inh: 3.16µM*

What do the screens show for `COc1ccc(NC(=S)c2ccc(N(C)C)cc2)cc1`?
CCT modulator: -0.2; PLK1 PBD inh: inconclusive; VDR inh: -0.7%; MmCpn inh: inconclusive; G9a inh: 25.1µM*; Sfp PPTase inh: 5.4%

Results for Cc1cc(C)cc(NC(=O)C2CCN(S(C)(=O)=O)CC2)c1 ?
CCT modulator: 1.6; PLK1 PBD inh: -10.1%; VDR inh: -5.7%; MmCpn inh: -0.1%; G9a inh: -10.3%[0.501 µM]; Sfp PPTase inh: 9.3%

What do the screens show for `O=C(c1cccc2ccccc12)N1CCN(Cc2ccccc2F)CC1`?
CCT modulator: -5.5; PLK1 PBD inh: -4.3%; VDR inh: -15.1%; MmCpn inh: -1.7%; G9a inh: inconclusive; Sfp PPTase inh: -2.0%

Results for CN(CCNC(=O)c1cc2c(=O)n(C)c3ccccc3c2n1C)Cc1ccccc1 ?
CCT modulator: 0.4; PLK1 PBD inh: -5.3%; VDR inh: -6.4%; MmCpn inh: 1.2%; G9a inh: 50.1µM*; Sfp PPTase inh: -11.0%

What do the screens show for `CCc1cccc(C)c1NC(=O)c1cccc(N(C)C)c1`?
CCT modulator: 2.9; PLK1 PBD inh: -7.7%; VDR inh: -17.4%; MmCpn inh: -6.0%; G9a inh: inconclusive; Sfp PPTase inh: 56.2µM*

What do the screens show for `CCCn1c(-c2ccc(F)cc2)nc2c(NCCN3CCOCC3)nc(C)nc21`?
Sfp PPTase inh: 4.2%

Screening results from PubChem.
